Biological target: Neurogenic locus notch homolog protein 3 (Homo sapiens) (UniProt Q9UM47)
Experiment: NOTCH3 binders on small-molecule microarray, primary screen, biochemical, 635/667 nm fluorescence (AID 1096)
Settings: NOTCH3 binding, 635 nm fluorescence, higher = more signal

Sequence of Neurogenic locus notch homolog protein 3 (Homo sapiens) (Q9UM47 whole entry, looked up): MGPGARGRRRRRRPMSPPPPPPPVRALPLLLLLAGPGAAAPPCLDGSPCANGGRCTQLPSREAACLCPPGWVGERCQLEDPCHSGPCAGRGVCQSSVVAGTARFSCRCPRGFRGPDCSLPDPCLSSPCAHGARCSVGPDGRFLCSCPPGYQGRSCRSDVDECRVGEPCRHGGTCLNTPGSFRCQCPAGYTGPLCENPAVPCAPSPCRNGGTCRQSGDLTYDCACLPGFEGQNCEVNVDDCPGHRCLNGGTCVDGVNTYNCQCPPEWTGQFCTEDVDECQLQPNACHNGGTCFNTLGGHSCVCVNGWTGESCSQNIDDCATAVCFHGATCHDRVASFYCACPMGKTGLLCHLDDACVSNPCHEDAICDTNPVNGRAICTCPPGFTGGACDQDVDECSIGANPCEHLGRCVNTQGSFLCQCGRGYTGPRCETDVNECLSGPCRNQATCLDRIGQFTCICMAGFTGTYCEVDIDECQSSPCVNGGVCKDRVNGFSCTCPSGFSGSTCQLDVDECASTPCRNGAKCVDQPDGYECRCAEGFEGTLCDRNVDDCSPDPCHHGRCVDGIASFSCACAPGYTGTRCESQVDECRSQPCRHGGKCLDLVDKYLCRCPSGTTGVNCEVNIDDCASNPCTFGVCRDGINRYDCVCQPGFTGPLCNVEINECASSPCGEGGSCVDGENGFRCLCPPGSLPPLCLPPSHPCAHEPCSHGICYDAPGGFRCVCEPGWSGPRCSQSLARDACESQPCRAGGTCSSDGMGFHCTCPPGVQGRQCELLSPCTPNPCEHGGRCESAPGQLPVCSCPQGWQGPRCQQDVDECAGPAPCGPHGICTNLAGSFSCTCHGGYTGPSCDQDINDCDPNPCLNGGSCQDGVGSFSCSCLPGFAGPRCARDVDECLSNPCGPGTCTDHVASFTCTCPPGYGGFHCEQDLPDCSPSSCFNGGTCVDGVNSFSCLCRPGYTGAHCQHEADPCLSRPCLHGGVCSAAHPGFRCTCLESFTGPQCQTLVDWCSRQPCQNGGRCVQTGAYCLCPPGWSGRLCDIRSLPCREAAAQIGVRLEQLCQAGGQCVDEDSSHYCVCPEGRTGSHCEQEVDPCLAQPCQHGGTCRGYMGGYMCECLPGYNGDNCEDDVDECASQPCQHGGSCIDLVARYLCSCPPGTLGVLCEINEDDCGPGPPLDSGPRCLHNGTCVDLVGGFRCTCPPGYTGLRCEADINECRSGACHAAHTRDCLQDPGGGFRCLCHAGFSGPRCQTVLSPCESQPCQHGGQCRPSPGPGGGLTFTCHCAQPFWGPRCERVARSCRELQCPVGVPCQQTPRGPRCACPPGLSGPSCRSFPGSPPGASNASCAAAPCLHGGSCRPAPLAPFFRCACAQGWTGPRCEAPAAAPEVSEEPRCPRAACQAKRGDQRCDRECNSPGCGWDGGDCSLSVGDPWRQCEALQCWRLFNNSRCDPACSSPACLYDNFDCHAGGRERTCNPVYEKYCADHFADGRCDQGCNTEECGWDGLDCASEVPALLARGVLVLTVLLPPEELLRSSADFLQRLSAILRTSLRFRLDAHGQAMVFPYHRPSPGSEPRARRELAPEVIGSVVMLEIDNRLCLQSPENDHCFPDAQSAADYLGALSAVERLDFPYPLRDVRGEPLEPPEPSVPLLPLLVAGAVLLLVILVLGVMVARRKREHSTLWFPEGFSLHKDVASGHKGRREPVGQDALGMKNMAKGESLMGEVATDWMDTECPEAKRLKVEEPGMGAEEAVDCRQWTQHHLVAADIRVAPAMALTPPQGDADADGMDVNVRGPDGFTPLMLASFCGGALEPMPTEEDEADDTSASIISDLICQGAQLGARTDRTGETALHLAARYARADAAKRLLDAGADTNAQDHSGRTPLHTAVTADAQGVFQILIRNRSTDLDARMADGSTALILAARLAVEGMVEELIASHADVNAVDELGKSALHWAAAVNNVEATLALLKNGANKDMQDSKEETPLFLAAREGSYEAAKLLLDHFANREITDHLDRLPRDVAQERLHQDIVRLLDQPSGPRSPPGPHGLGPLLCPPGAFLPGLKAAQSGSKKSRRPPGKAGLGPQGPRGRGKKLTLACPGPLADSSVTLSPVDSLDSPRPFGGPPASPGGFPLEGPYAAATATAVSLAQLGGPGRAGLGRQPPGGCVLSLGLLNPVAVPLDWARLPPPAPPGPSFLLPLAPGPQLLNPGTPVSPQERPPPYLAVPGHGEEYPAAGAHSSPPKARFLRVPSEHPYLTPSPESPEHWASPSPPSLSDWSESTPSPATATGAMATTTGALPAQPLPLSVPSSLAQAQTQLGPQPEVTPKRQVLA

How did the composite z-score turn out when O=C1OCCC/C=C\[C@H]2OC34C=CCN(Cn5nnc6ccccc65)C(=O)[C@H]3N(CCCO)C(=O)[C@@H]4C12 (stereo partly specified) was run?
Its composite z-score is -0.0127.

For CC(C)N1C(=O)c2ccccc2[C@](C)(C(=O)NC2CC2)[C@@H]1c1ccc(CO)cc1, which composite z-score is on record?
Its composite z-score is 0.764.

O=C1C2C=CC(C(O)CCc3ccccc3)N(Nc3ccccc3)C2C(=O)N1c1ccccc1 (stereo unspecified) was tested. Which composite z-score did it give?
Its composite z-score is 1.02.

O=C1O[C@H](c2ccccc2)[C@H](c2ccccc2)N2[C@H]1[C@@H](C(=O)N1CCCCCCC1)[C@]1(C(=O)Nc3ccc(C#CC4=CCCCC4)cc31)[C@H]2c1ccc(O)cc1 was tested. Which composite z-score did it give?
Its composite z-score is 1.02.

With CC(C)OC(=O)C1=CCC(c2cccc(Cl)c2)O1 (stereo unspecified) as the compound, how does the composite z-score read?
Its composite z-score is -0.129.

With C=CCN1C(=O)[C@@]2(O[C@@H](CCO)[C@H]([Si](C)(C)c3ccc(OC)cc3)[C@H]2C)c2cc(N3C(=O)COc4ccccc43)ccc21 as the compound, how does the composite z-score read?
Its composite z-score is 0.4.

C=CCC(OC(C)=O)[C@@H]1[C@@H](N(Cc2ccc(-c3ccccc3)cc2)C(=O)c2ccc(C)cc2)c2cc(OCCCO)ccc2N1C(=O)c1ccc2ccccc2n1 (stereo partly specified) was tested. Which composite z-score did it give?
Its composite z-score is -0.197.

For COCCOC(=O)N1C(=O)[C@@]2(c3cc(C#CC4=CCCCC4)ccc31)[C@H](c1ccc(OCCO)cc1)N1[C@H](c3ccccc3)[C@H](c3ccccc3)OC(=O)[C@H]1[C@@H]2C(=O)Nc1nc2ccccc2s1, which composite z-score is on record?
The composite z-score was 1.08.

Which composite z-score does the source give for O=[N+]([O-])c1ccc(C[n+]2ccc(CCCO)cc2)o1 here?
The composite z-score was 1.07.

For C=C(C)[C@@H]1CC=C(C(O)C2C=CC3C(=O)N(Cc4ccccc4)C(=O)C3N2n2cnnc2)CC1 (stereo partly specified), which composite z-score is on record?
The composite z-score was -0.191.

For CCCNC(=O)[C@@]1(C)c2ccccc2C(=O)N(Cc2cc(F)cc(C(F)(F)F)c2)[C@H]1c1ccc(CO)cc1, which composite z-score is on record?
Its composite z-score is -0.131.
